# The supplement of paper PMC10849652
# Targets with a hit are over-represented here; the source holds about 8,800 in all. About 0.5% of all pairs of compound and target were hits. A number with no mark means an inactive call.
# How the values were obtained:
# Test in all cases: log2 fold change, soluble protein after heating vs DMSO (PISA); higher = thermal stabilisation; K562 lysate, 10 uM; active = over 0.2 and 3.5 SD of the protein, either way, in both replicates (recomputed)
# erlotinib = compound: C#Cc1cccc(Nc2ncnc3cc(OCCOC)c(OCCOC)cc23)c1 [erlotinib]
# In short: (§1)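 Values give the log-two fold change in thermal stability against solvent controls, from duplicates. Crude K562 extract at 1 mg/mL protein, made by dounce homogenisation in PBS pH 7.4 with 1 mM MgCl2, was treated with 10 μM compound for 30 min. After 3 min heating across 48°C-58°C, aliquots were pooled, adjusted to 0.5% NP-40 at 4°C and centrifuged at 21,000xg for 90 min. The supernatant was measured by TMTpro 16plex LC-MS/MS with channel sums equalised.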
# [1] = compound: C/C(=N\NC(=O)C1=CC(=CC=C1)S(=O)(=O)N2CCOCC2)/C3=C(C=CC(=C3)Cl)O
# In short: as §1
# [2] = compound: C1=CC(=CC=C1C2=NC3=C(N2)C=C(C=C3)C(=O)N)OC4=CC=C(C=C4)Cl
# In short: as §1
# [3] = compound: C1=CC2=C(C=CC(=C2)/C=C\3/C(=O)NC(=NCC4=CC=CS4)S3)N=C1
# In short: as §1
# [4] = compound: C1=CC2=NC=CN=C2C=C1/C=C/3\C(=O)NC(=O)S3
# In short: as §1
# [5] = compound: C1=CC=C(C=C1)C2=NC(=C(N2)C3=CC=NC=C3)C4=CC(=C(C=C4)Cl)O
# In short: as §1
# [6] = compound: C1=CC=C2C(=C1)C3=NNC4=CC=CC(=C43)C2=O
# In short: as §1
# [7] = compound: C1CCN(C1)C(=O)NC2=CC=CC(=C2)NC3=NC=C(C(=N3)NCCC4=CN=CN4)Br
# In short: as §1
# [8] = compound: C1CN(CCC1(CC2=CC=C(C=C2)Cl)N)C3=NC=NC4=C3C=CN4
# In short: as §1
# IRAK-1-4 Inhibitor I = compound: C1COCCN1CCN2C3=CC=CC=C3N=C2NC(=O)C4=CC(=CC=C4)[N+](=O)[O-] [IRAK-1-4 Inhibitor I]
# In short: as §1
# ibrutinib = compound: C=CC(=O)N1CCC[C@@H](n2nc(-c3ccc(Oc4ccccc4)cc3)c3c(N)ncnc32)C1 [ibrutinib]
# In short: as §1
# [9] = compound: CC(=O)c1cnc2ccc(-c3cc(Cl)c(O)c(Cl)c3)nc2c1N[C@H]1CC[C@H](CN(C)C)CC1
# In short: as §1
# ralimetinib = compound: CC(C)(C)Cn1c(N)nc2ccc(-c3[nH]c(C(C)(C)C)nc3-c3ccc(F)cc3)nc21 [ralimetinib]
# In short: as §1
# [10] = compound: CC(C)(O)CC(=O)NCCn1ccc2ncnc(Nc3ccc(Oc4cccc(C(F)(F)F)c4)c(Cl)c3)c21
# In short: as §1
# [11] = compound: CC(C)C1=C2N=C(C=C(N2N=C1)NCC3=CC=CC=C3)NCCCCCCN
# In short: as §1
# [12] = compound: CC1=C(C(CC(=O)N1)C2=CC=C(C=C2)C(F)(F)F)C(=O)NC3=C(C=C4C(=C3)C=NN4)F
# In short: as §1
# [13] = compound: CC1=C(C2=C(C=C1)C(=O)C3=CC=CC=C3N2CCCN)C
# In short: as §1
# [14] = compound: CC1=C(C=C(C=C1)NC(=O)C2=CC(=CC=C2)C(C)(C)C#N)NC3=CC4=C(C=C3)N=CN(C4=O)C
# In short: as §1
# [15] = compound: CC1=C(C=C(C=C1)NC(=O)C2=CC(=CC=C2)N(C)C)NC(=O)C3=CC=C(C=C3)O
# In short: as §1
# [16] = compound: CC1=CC=C(C=C1)SC2=C3C=C(SC3=CN=C2)C(=O)N
# In short: as §1
# UniProt P55211, sequence (P55211 whole entry, looked up): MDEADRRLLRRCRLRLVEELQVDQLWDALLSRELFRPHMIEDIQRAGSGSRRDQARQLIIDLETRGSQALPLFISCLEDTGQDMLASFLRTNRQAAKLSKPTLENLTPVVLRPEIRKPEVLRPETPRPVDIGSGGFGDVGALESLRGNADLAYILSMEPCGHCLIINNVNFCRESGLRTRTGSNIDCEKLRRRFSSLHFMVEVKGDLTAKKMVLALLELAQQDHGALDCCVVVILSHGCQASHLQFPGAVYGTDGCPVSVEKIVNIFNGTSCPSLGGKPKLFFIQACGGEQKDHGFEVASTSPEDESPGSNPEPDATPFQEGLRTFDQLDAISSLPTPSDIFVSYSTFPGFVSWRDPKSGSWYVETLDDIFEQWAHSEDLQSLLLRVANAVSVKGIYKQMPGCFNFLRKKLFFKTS
# UniProt Q8IWY9, sequence (Q8IWY9 whole entry, looked up): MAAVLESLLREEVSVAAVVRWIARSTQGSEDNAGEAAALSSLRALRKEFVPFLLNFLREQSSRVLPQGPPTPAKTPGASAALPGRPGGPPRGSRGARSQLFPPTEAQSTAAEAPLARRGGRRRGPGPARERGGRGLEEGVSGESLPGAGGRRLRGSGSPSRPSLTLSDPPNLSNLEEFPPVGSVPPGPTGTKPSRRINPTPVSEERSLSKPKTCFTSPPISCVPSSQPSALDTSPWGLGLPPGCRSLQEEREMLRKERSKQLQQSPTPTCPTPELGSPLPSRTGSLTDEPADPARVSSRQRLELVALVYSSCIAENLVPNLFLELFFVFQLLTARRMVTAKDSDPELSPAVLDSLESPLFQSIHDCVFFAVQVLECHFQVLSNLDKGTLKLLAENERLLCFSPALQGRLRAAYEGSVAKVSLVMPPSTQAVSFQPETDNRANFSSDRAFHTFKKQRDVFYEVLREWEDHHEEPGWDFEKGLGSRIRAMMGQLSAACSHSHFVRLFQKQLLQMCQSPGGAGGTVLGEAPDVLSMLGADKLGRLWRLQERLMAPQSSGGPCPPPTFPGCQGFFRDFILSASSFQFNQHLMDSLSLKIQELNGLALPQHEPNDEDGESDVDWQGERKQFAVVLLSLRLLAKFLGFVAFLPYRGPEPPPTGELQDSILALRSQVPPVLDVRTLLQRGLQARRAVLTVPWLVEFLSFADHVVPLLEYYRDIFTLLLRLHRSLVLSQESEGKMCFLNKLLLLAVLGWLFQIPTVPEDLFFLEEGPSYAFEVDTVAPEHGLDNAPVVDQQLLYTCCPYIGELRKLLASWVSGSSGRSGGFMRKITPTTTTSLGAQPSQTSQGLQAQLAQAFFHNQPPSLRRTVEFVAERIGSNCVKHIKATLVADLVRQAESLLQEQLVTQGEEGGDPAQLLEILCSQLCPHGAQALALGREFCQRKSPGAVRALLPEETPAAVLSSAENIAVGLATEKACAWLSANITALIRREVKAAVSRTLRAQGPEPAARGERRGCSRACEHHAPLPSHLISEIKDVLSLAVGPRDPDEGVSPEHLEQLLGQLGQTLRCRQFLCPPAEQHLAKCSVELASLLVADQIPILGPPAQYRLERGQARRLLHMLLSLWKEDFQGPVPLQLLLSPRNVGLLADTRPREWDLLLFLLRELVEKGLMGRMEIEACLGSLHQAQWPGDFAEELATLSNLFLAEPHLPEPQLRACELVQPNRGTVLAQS
# UniProt Q8WYN0, sequence (Q8WYN0 whole entry, looked up): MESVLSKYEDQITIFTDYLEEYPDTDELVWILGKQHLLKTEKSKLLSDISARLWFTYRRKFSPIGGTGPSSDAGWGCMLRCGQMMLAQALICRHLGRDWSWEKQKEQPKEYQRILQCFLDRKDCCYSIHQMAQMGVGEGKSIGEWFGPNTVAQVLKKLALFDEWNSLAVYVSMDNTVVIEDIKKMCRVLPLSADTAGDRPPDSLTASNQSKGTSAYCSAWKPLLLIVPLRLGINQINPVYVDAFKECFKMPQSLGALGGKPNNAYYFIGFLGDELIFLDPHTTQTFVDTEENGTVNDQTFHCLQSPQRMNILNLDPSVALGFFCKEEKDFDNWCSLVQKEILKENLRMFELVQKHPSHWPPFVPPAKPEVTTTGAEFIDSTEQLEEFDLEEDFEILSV
# UniProt P27708, sequence (P27708 whole entry, looked up): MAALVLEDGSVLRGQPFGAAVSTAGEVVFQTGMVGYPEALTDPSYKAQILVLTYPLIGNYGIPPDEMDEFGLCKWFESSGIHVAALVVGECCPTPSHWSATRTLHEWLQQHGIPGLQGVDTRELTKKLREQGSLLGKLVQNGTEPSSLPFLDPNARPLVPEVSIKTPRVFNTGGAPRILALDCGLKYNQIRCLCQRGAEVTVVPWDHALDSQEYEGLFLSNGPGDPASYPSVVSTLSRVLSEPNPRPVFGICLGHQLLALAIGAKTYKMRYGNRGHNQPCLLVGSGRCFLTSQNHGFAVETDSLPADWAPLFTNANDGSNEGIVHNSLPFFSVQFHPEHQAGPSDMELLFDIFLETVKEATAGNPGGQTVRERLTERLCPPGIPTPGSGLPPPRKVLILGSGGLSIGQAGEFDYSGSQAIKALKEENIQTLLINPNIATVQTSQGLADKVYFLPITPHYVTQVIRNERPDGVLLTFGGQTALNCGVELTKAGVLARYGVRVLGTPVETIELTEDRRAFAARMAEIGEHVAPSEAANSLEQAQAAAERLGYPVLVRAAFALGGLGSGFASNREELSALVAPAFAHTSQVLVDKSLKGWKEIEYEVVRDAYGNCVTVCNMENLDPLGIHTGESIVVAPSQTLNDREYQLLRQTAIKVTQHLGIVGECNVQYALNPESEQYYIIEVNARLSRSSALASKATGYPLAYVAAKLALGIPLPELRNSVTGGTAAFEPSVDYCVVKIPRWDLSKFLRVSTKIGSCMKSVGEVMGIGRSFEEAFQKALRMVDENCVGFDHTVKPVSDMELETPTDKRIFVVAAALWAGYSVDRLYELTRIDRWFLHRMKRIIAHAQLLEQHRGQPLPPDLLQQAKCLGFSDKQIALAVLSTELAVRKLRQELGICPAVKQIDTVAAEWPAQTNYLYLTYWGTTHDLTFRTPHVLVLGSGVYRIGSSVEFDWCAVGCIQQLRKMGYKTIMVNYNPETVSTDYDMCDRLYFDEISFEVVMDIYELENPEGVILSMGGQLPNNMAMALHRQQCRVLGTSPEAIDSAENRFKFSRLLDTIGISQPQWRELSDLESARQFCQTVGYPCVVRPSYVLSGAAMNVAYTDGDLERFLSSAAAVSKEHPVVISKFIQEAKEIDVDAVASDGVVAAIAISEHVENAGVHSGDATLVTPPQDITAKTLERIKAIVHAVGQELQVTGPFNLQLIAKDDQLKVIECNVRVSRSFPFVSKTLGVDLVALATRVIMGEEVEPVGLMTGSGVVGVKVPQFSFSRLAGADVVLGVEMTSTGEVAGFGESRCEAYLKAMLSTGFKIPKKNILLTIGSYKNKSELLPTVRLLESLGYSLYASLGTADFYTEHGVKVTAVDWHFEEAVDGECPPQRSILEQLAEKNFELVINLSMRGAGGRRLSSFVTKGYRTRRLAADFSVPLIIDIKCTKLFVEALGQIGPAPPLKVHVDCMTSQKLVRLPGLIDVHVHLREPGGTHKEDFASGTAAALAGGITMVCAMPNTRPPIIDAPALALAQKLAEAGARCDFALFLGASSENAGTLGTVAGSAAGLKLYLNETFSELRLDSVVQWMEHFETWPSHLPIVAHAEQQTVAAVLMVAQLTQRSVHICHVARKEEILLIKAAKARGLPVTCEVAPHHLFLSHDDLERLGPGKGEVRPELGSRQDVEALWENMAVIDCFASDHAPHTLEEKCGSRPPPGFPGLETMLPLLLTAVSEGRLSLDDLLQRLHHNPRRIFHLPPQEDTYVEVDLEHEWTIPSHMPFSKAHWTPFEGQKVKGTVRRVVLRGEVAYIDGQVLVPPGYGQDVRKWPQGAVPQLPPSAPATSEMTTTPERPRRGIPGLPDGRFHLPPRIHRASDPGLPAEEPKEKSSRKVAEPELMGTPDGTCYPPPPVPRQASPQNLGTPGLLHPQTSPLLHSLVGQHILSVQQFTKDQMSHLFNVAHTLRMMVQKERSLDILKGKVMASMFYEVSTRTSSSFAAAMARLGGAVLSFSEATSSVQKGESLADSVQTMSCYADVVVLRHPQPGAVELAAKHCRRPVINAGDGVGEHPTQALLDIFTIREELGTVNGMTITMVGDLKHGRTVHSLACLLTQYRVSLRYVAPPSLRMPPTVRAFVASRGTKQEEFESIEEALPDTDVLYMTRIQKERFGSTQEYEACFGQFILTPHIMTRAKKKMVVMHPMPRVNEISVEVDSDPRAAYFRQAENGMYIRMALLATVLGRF
# UniProt Q5BKX5, sequence (Q5BKX5 whole entry, looked up): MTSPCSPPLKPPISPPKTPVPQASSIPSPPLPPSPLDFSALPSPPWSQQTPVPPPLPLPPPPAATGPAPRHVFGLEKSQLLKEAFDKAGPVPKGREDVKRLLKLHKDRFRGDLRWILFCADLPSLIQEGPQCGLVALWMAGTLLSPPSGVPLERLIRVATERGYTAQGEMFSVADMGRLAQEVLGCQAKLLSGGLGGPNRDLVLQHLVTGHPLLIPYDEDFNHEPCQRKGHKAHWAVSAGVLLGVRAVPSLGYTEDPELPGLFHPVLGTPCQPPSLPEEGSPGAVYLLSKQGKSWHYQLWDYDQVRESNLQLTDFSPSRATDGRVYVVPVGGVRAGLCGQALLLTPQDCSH
# UniProt P21953, sequence (P21953 whole entry, looked up): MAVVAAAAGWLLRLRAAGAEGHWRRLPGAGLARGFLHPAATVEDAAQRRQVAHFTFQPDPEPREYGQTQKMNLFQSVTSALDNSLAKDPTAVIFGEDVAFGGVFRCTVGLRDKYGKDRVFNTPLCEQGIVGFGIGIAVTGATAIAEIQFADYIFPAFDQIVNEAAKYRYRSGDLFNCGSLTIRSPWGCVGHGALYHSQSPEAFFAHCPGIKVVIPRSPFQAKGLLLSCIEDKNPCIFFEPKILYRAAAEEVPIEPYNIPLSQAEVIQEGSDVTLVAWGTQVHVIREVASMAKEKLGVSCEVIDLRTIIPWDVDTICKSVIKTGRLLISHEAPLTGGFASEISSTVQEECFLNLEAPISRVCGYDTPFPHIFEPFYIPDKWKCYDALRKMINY
Target,log2 fold change (erlotinib),log2 fold change [1],log2 fold change [2],log2 fold change [3],log2 fold change [4],log2 fold change [5],log2 fold change [6],log2 fold change [7],log2 fold change [8],log2 fold change (IRAK-1-4 Inhibitor I),log2 fold change (ibrutinib),log2 fold change [9],log2 fold change (ralimetinib),log2 fold change [10],log2 fold change [11],log2 fold change [12],log2 fold change [13],log2 fold change [14],log2 fold change [15],log2 fold change [16]
CCNB2 (UniProt O95067),0.037,0.038,0.075,-0.061,-0.008,0.008,-0.125,-0.02,0.027,0.033,-0.062,0.358 (active),0.028,-0.028,0.023,-0.011,0.017,0.022,0.037,-0.079
BCKDHB (UniProt P21953),0.013,-0.034,0.033,-0.089,0.049,-0.098,-0.117,0.065,-0.012,0.134,-0.102,0.025,0.003,-0.01,-0.037,0.016,-0.022,-0.078,0.071,0.024
CDAN1 (UniProt Q8IWY9),0.006,-0.01,0.048,-0.025,-0.012,-0.04,-0.063,-0.001,0,0.003,0.035,-0.004,0,-0.029,-0.02,-0.001,-0.023,0.035,0.056,-0.008
CEP120 (UniProt Q8N960),0.044,-0.124,-0.03,-0.02,0.004,-0.007,-0.142,0.168,0.215,0.018,-0.02,-0.061,-0.076,-0.132,0.001,-0.174,-0.224,-0.015,0.001,-0.085
ATG4B (UniProt Q9Y4P1),0.012,0.002,-0.022,-0.024,0.028,-0.019,-0.007,0.008,-0.004,0.019,0.037,0.021,0.016,-0.028,-0.019,-0.014,0.033,0.005,0.046,0.013
C19orf54 (UniProt Q5BKX5),-0.012,0.042,0.035,-0.025,0.019,-0.004,0.022,-0.012,-0.012,0.054,0.041,0.003,-0.018,-0.055,0.028,0.012,0.06,-0.041,0.013,0.063
ATG4A (UniProt Q8WYN0),0.031,-0.087,-0.055,-0.01,0.007,0.01,-0.023,-0.015,0.038,-0.001,0.032,-0.006,0.011,-0.051,-0.055,-0.006,-0.004,0.053,0.021,-0.014
ATP13A1 (UniProt Q9HD20),0.02,-0.09,-0.153,0.024,-0.026,0.02,-0.054,-0.04,0.033,0.015,-0.021,0.048,0.029,-0.104,0.036,0.005,-0.089,-0.108,0.062,0.007
CDK5RAP3 isoform 4 (UniProt Q96JB5),0.009,-0.068,-0.011,-0.018,0.031,-0.002,-0.014,-0.016,0.016,0.022,-0.01,-0.001,-0.022,-0.022,-0.016,0.004,0.013,0.025,0.017,0.014
CASP9 (UniProt P55211),-0.007,0.008,0.008,0.03,0.069,-0.002,-0.008,0.014,0.006,0.034,-0.039,-0.06,0.04,-0.06,-0.017,0.01,-0.003,-0.01,0.011,-0.012
CCDC51 (UniProt Q96ER9),0.03,-0.08,-0.047,-0.024,-0.005,0.067,-0.07,0.005,0.029,-0.041,0.056,0.011,-0.012,0.036,-0.011,0.025,0.011,-0.013,0.033,0.013
BUB1B isoform 3 (UniProt O60566),0.019,0.013,-0.002,-0.026,0.01,0.021,-0.039,-0.031,-0.008,-0.016,0.035,-0.007,0.001,0.021,0.003,-0.001,0.004,-0.028,0.003,0.001
CHD4 isoform 2 (UniProt Q14839),-0.02,0.009,0.007,0.004,-0.016,-0.004,-0.013,-0.013,0.031,-0.015,-0.003,-0.008,0.026,0.011,0.025,0.001,-0.037,0.004,0.006,0.022
CARD11 (UniProt Q9BXL7),-0.03,-0.051,0.016,0.061,-0.168,-0.048,-0.022,-0.042,0.013,-0.01,-0.097,-0.023,-0.02,0.003,-0.075,-0.041,0.025,0.01,0.051,-0.143
CAD (UniProt P27708),0.013,0.003,-0.015,0.032,0.013,-0.006,-0.008,-0.002,0.011,-0.004,-0.009,-0.016,0.03,-0.002,0.005,-0.005,0.026,0.009,0.009,0.018
ATE1 isoform 2 (UniProt O95260),-0.022,-0.01,0.002,-0.063,0.027,0.007,0.021,0.054,0.013,-0.038,0.056,0.001,-0.006,0.063,-0.016,0.048,-0.001,-0.04,-0.004,0.011
